Source: PubChem BioAssay (Tox21)
The source made the active and inactive calls. Unless noted, the call rests on the fitted dose curve; in most records, active means well fitted curve in the direction sought with a large enough effect in the repeat runs; inconclusive means weak or mixed curves; inactive means no such curve, though single readings can be large; an effect the other way counts as inactive or inconclusive.

Legend:
[1] = qHTS assay for small molecule agonists of the p53 signaling pathway (AID 651631; calls by dose curve; further: nearly all actives have a fitted effect of over 15% in size)
Method in brief: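 Quantitative high-throughput format: 4,000 p53RE-bla HCT-116 cells/well, 5 h pre-incubation, 16 h compound exposure at 37 °C, 2 h room-temperature substrate step, fluorescence intensity measured.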

[2] = qHTS assay for small molecules that induce genotoxicity in human embryonic kidney cells expressing luciferase-tagged ATAD5 (AID 651632); further: nearly all actives have a fitted effect of over 15% in size
Method in brief: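 Concentration-response screen for ATAD5 upregulation in HEK293T luciferase reporter cells; 16 hr treatment at 37C, then luminescence after 30 min with Amplite at room temperature.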

[3] = qHTS assay for small molecule agonists of the p53 signaling pathway - cell viability (AID 651633; calls by dose curve;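 further: p53RE-bla HCT reporter cells with a stable beta-lactamase p53 reporter; series mostly up to about 83 µM; nearly all actives have a fitted effect of over 30% in size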)
Method in brief: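 Viability counter-read: CellTiter-Glo luminescence (30 min, room temperature) in the same p53RE-bla plates. These plates had been exposed to compounds for 16 h at 37 C.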

[4] = qHTS assay for small molecules that induce genotoxicity in human embryonic kidney cells expressing luciferase-tagged ATAD5 - cell viability (AID 651634; calls by dose curve; further: nearly all actives have a fitted effect of over 25% in size)
Method in brief: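 15.5 hr compound or vehicle exposure of HEK293T cells expressing luciferase-tagged ATAD5 at 37C; live-cell protease activity is read by fluorescence after 30 min of CellTiter-Fluor.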

[5] = qHTS assay for small molecule disruptors of the mitochondrial membrane potential - cell viability (AID 720634; calls by dose curve;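 further: human HepG2 liver cancer cells; series mostly up to about 83 µM; nearly all actives have a fitted effect of over 20% in size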)
Method in brief: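 In this qHTS format, HepG2 cells plated overnight were pinned with compound, incubated 1 hr, and assayed for ATP luminescence with CellTiter-Glo after m-MPI dye addition.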

[6] = qHTS assay for small molecule disruptors of the mitochondrial membrane potential (AID 720635)
Method in brief: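 Mitochondrial membrane potential tracked with Mito-MPS dye, red aggregates (ex 540/em 590 nm) against green monomers (ex 490/em 535 nm). Compound treatment 1 hr at 37C, dye 30 min in HepG2.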

[7] = qHTS assay to test for compound auto fluorescence at 590 nm (red) in HepG2 cells (AID 720674)
Method in brief: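 We screened compounds on adherent HepG2 cells, incubating them for an hour at 37 C in 5% CO2 before reading emission at 590 nm under 540 nm excitation; values reflect equivalence to Rose Bengal sodium fluorescence.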

[8] = qHTS assay to test for compound auto fluorescence at 535 nm (green) in HepG2 cells (AID 720675)
[9] = qHTS assay to test for compound auto fluorescence at 460 nm (blue) in HEK293 cells (AID 720678)
Method in brief: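 Blue read-out at excitation 405 nm and emission 460 nm follows overnight compound exposure of HEK293 cells at 37C in 5% CO2. Activity is given as auto fluorescence equivalency to triamterene.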

[10] = qHTS assay to test for compound auto fluorescence at 590 nm (red) in HEK293 cells (AID 720679)
Method in brief: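 Red channel, Ex/Em 540/590nm; signal expressed as equivalency to Rose Bengal sodium. HEK293, 2,000 cells/well, 10% dialyzed FBS; 23 nL compound pinned after 4-5 hr attachment; overnight 37C/5% CO2 before reading.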

[11] = qHTS assay to test for compound auto fluorescence at 535 nm (green) in HEK293 cells (AID 720680)
[12] = qHTS assay to test for compound auto fluorescence at 460 nm (blue) in HEK293 cell free culture (AID 720681)
Method in brief: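 Blue fluorescence (Ex 405/Em 460 nm, triamterene-equivalent) was read immediately after pin transfer of compound or DMSO into medium (DMEM, 10% FBS) without cells.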

[13] = qHTS assay to test for compound auto fluorescence at 535 nm (green) in HEK293 cell free culture (AID 720682)
Method in brief: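 Measurement is a direct plate read of green fluorescence (485 nm in, 535 nm out) after compound addition to serum-supplemented DMEM lacking cells, with fluorescein used to express intensities.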

[14] = qHTS assay to test for compound auto fluorescence at 590 nm (red) in HEK293 cell free culture (AID 720683)
Method in brief: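 Red-channel autofluorescence of compounds in culture medium (DMEM, 10% FBS), no cells, measured at 540/590 nm. Rose Bengal sodium is the reference fluorophore for equivalence.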

[15] = qHTS assay to test for compound auto fluorescence at 590 nm (red) in HepG2 cell free culture (AID 720684)
Method in brief: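 No cells present: MEM + 10% FBS only. Compound pinned in, red label read (540/590 nm). Activity = fluorescence equivalent to Rose Bengal sodium.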

[16] = qHTS assay to test for compound auto fluorescence at 460 nm (blue) in HepG2 cell free culture (AID 720685)
Method in brief: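 Cell-free plates of MEM plus 10% FBS received 23 nL compound or DMSO vehicle; blue-channel (405/460 nm) intensity scored against triamterene as reference fluorophore.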

[17] = qHTS assay to test for compound auto fluorescence at 535 nm (green) in HepG2 cell free culture (AID 720686)
[18] = qHTS assay to test for compound auto fluorescence at 460 nm (blue) in HepG2 cells (AID 720687)
Method in brief: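 Blue-channel autofluorescence (Ex/Em 405/460 nm, triamterene-equivalent) was measured after 1 hr compound exposure at 37 C, 5% CO2. Cells were HepG2, plated overnight at 37 C in MEM plus 10% FBS.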

[19] = biological target: Glucocorticoid receptor (Homo sapiens) (UniProt P04150); experiment: qHTS assay to identify small molecule agonists of the glucocorticoid receptor (GR) signaling pathway (AID 720691; active means well fitted activation curve with a large enough effect in the signal ratio in the repeat runs, not every such curve was filed as active; inconclusive means weak or mixed curves, or effect the other way; inactive means no such curve, though single readings can be large or run the other way; the % refers to the signal ratio; further: potency means the concentration at half of the fitted maximal effect)
Method in brief: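 Measures GR pathway activation through a GRE-beta-lactamase reporter stably integrated in HeLa cells, with 18 h compound treatment at 37 C and fluorescence detection using a FRET substrate.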

[20] = biological target: Glucocorticoid receptor (Homo sapiens) (UniProt P04150); experiment: qHTS assay to identify small molecule antagonists of the glucocorticoid receptor (GR) signaling pathway (AID 720692; active means well fitted inhibition curve with a large enough effect in the signal ratio in the repeat runs, not every such curve was filed as active; inconclusive means weak or mixed curves, or effect the other way; inactive means no such curve, though single readings can be large or run the other way; the % refers to the signal ratio)
Method in brief: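 Tox21 10K library screened in concentration-response for blockade of dexamethasone (5 nM final)-induced GRE-bla reporter activity in HeLa cells; 18 h treatment, fluorescence read.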

Measured: Potency

Chain of Glucocorticoid receptor (Homo sapiens) (P04150 whole entry, looked up): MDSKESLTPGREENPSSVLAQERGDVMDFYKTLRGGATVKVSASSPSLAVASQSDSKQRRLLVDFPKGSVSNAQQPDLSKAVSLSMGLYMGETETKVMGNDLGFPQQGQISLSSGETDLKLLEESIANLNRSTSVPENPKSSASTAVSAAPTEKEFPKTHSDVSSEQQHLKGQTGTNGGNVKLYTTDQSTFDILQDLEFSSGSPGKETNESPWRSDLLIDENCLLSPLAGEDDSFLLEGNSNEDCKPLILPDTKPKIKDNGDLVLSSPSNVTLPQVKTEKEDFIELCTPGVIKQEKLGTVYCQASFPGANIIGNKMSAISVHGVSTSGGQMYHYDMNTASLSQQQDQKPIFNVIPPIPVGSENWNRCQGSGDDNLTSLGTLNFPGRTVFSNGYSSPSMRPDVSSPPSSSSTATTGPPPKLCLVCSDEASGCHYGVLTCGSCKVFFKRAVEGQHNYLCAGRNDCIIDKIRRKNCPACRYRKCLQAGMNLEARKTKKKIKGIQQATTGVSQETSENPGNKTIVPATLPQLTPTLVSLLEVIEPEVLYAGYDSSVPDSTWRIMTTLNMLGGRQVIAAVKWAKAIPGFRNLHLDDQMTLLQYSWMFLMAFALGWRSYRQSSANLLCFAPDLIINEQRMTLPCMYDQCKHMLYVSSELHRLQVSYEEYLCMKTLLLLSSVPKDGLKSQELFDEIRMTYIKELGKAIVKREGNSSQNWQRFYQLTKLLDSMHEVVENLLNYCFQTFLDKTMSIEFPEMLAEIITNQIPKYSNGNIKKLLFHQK

Cc1nccn1CC1CCc2c(c3ccccc3n2C)C1=O (centres undefined)
inactive: all assays above

CCCCCCCCCCCCCCCCCCOCC(O)CO (centres undefined)
active: [19] 952 nM [inconclusive]
not listed: [20]
inactive: all other assays above

CC(O)CN(CCCN(C)C)CCCN(C)C (centres undefined)
not listed: [20]
inactive: all other assays above

O=C(O)c1ccccc1S
inactive: all assays above

C=CCn1c(=O)n([C@@H]2O[C@H](CO)[C@@H](O)[C@H]2O)c2nc(N)[nH]c(=O)c21
not listed: [19] | [20]
inactive: all other assays above

Nc1nc2c(ncn2CCC(CO)CO)c(=O)[nH]1
inactive: all assays above

CCCc1ccc(N)cc1
not listed: [19] | [20]
inactive: all other assays above
